# Measurements taken from the supplement of paper PMC4466236.
# Whole data set: some 33,000 sequences, median “E-score (dimensionless, -0.5 to 0.5)” near -0.058, cut for the highest 2% near 0.35. The sample holds the highest values, similar sequences and a random draw of the others, so the mix is not that of the screen.
# System: MvaT
# Experiment: PBM 8-mer E-score (mean of HK and ME arrays) (E-score (dimensionless, -0.5 to 0.5)); higher = stronger relative binding preference
# Experimental: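 Protein binding microarray: GST-tagged full-length MvaT (P. aeruginosa PAO1) bound to two universal double-stranded 60-mer arrays (ME and HK), each with a constant 25-mer primer and a variable 35-mer region covering all 8-mers. The 8-mer E-score (rank-based, range -0.5 to 0.5, >0.45 = specific binding) is the mean of the two arrays.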
row,Sequence,PBM 8-mer E-score
1,AAGCGTCA,-0.00559
2,AGAAAGGG,-0.151
3,ATCAGTCG,-0.0941
4,GCAAATAA,0.325
5,CTCGAGTA,-0.0253
6,GGTAATTA,0.286
7,ATATACTG,0.322
8,GCGTATTA,0.193
9,CTATTGTC,0.12
10,CTGATTAA,0.278
11,AAAAAGTT,0.357
12,AGACGCGA,0.0502
13,GAATTATA,0.374
14,AATGGGAT,0.138
15,ATTGTTAG,0.235
16,ACCTGGGG,-0.366
17,AATAAGAA,0.318
18,ATCATTCC,-0.0603
19,CTTATTGA,0.22
20,AGAACTTA,0.256
21,ATTAAAGA,0.264
22,ATGTATTA,0.399
23,AAATTTAA,0.408
24,TAGTTAGA,0.178
25,AATTATGT,0.366

row,Sequence,PBM 8-mer E-score
1,GTAATAAC,0.297
2,ACGCACTC,-0.0389
3,CGCCGGCA,-0.168
4,AATCATAA,0.306
5,CCGTAGGA,-0.216
6,AGACAGGA,-0.156
7,GTTATTGA,0.311
8,AAATAACG,0.331
9,ACAATAAG,0.276
10,AGAAATAT,0.356
11,ATTGGTGG,0.00541
12,CTTCGAGC,-0.301
13,CTATTACA,0.267
14,GACCAACC,-0.0441
15,GAGGCACC,-0.229
16,TATATTCA,0.373
17,CTATAATA,0.42
18,ATCTTTAG,0.14
19,AAATCCCC,-0.192
20,GATATGTA,0.282
21,ATACATCA,0.192
22,CATATTGA,0.264
23,ACTAAAAA,0.193
24,CCGAGACA,-0.0391
25,CCGTTCGC,-0.222

row,Sequence,PBM 8-mer E-score
1,TCTTTAAA,0.227
2,ATTTGTTG,0.172
3,AAAGTTAT,0.36
4,ATAAAAAA,0.387
5,AATTGGTG,0.0491
6,CCAATACA,0.142
7,GAGGGATA,-0.0756
8,AATTATAC,0.342
9,ACAATAAA,0.356
10,GCTTATGA,-0.0922
11,GCAAGTTA,0.34
12,ATATAGTG,0.329
13,ATATTAGG,0.309
14,AAAAAGTA,0.154
15,AACCCAGT,-0.0508
16,CATTGTGG,-0.0595
17,CTGCCACC,-0.166
18,AAAATTAC,0.149
19,ATCCCTTC,-0.172
20,ATTTTAAC,0.307
21,TATCAATA,0.365
22,CGGAGGGA,-0.311
23,ACACATTG,0.113
24,AATTATAA,0.468
25,CAATTTAG,0.2

row,Sequence,PBM 8-mer E-score
1,GATTAACC,0.0145
2,ACAATATC,0.258
3,GTTAATCA,0.183
4,ATGCATAG,-0.0132
5,CAATAACA,0.283
6,AGATTAAA,0.178
7,TAATGTAA,0.373
8,CGGGCCAA,-0.118
9,CCTATAAA,0.211
10,GATATTAA,0.438
11,CTTTTAAA,0.361
12,ATCTTCCC,-0.117
13,AAATACTT,0.246
14,ACTTATGG,0.206
15,CCAAATCC,-0.193
16,ACTAATAC,0.247
17,TAATAGGA,0.222
18,AAGTCGAT,-0.0445
19,TATAACAA,0.355
20,AAAGTAAC,0.206
21,TCCTAACA,0.0526
22,CTAATTAG,0.35
23,TAATAAAA,0.389
24,ATATCGTA,0.207
25,AATAATTA,0.463

row,Sequence,PBM 8-mer E-score
1,GATTAACA,0.278
2,CACTCGTC,-0.185
3,CTATATCC,0.123
4,ACAAATTA,0.35
5,AAGTGCGT,-0.0188
6,CAACCATA,0.0988
7,ATTAATCC,0.332
8,CAGTAATA,0.273
9,AAGGACGT,-0.149
10,CCACCCTA,0.0237
11,CGTCCTCA,-0.231
12,CCATAAGG,-0.19
13,CATTAGAA,-0.0258
14,ATAGTTAA,0.339
15,CCTGGCAG,-0.209
16,GTGATAAA,0.211
17,ATCTAATC,0.167
18,AGTTCGAT,0.171
19,GAAAACAC,0.0574
20,CTGATAGC,-0.222
21,GGTCGTTA,-0.0413
22,CTAATTAC,0.322
23,CTAATATA,0.434
24,TAATTAGA,0.353
25,ACCCGTTG,-0.195

row,Sequence,PBM 8-mer E-score
1,CCTGGTTC,-0.254
2,ATTATAAG,0.432
3,TATTCTGA,0.132
4,AGCCTTCG,-0.32
5,AATTTTTA,0.34
6,GCTAATAA,0.338
7,GTCTTCGA,-0.0711
8,ATTATCTC,0.157
9,AATTAAGT,0.395
10,ATACAAAG,0.27
11,GTATAAGA,0.278
12,ATTTATAC,0.383
13,AAAATAGA,0.173
14,AACATATT,0.392
15,TATTTTAA,0.41
16,AGATACTA,0.143
17,AGGCCTAT,-0.235
18,GGCGTGTA,-0.134
19,ATAATCTG,0.196
20,GTTTAATA,0.407
21,GTGTGGTA,0.118
22,CTATACTA,0.156
23,ATTTTTAA,0.323
24,ACTACGAG,0.0492
25,AGTTTAAG,0.257

row,Sequence,PBM 8-mer E-score
1,CAGGCCGG,-0.188
2,AATTTATC,0.276
3,CATAATTA,0.421
4,TATAAACA,0.373
5,ACTAATTA,0.45
6,ATAATTAT,0.467
7,ACAGATAA,0.287
8,GTAATTCA,0.191
9,CTTTAGAC,0.0841
10,CGCTGTAC,-0.228
11,AAAATCAA,0.18
12,CTCTATTC,-0.0516
13,ACTTCTGC,0.0207
14,AAAATAGT,0.228
15,ATTATTGA,0.354
16,AAAACAAT,0.349
17,GAAATAAC,0.3
18,GATTTATA,0.398
19,ATATTAAG,0.446
20,AAAAATAC,0.158
21,CAATATTG,0.377
22,ATAATTCG,0.228
23,ACCTAACA,-0.00971
24,CTTATATC,0.184
